# According to paper PMC7862700, “An all-to-all approach to the identification of sequence-specific readers for epigenetic DNA modifications on cytosine”:
# Key:
# Assay in all cases: DAPPL (digital affinity profiling via proximity ligation, sequencing); 10 mM Tris-HCl pH 7.5, 50 mM NaCl, 1 mM DTT, 4% glycerol, room temperature, 30 min; GST-TFs on glutathione beads, 16-mer random dsDNA library, 0.1% formaldehyde crosslink after washing; high values mean tight binding
# Details in all cases: protein: recombinant; tags: N-terminal GST; dsDNA, one strand shown
# [1] = molecular target: ETV1 (Homo sapiens, UniProt P50549 1-477)
# ETV1, sequence (P50549 whole entry, the tested form may be a part): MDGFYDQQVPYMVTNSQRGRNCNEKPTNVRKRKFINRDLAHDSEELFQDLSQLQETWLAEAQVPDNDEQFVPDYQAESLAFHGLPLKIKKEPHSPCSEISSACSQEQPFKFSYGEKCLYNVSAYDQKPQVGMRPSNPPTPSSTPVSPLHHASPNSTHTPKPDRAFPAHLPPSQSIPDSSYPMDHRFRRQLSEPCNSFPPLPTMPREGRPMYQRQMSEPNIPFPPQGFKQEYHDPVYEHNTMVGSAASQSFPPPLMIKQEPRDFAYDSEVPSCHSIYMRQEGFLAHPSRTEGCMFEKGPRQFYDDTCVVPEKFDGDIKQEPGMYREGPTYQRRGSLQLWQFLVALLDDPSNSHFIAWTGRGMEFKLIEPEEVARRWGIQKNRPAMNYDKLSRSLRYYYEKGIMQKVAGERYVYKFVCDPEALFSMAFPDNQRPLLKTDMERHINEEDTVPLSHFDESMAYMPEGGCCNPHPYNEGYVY
# Method in brief: (§1)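 Binding signal is given per hexamer as its read frequency for a factor divided by its frequency in the tag-only sample. GST-fused human transcription factors were expressed in yeast, captured on glutathione beads, barcoded with DNA and pooled with that sample, then incubated with 200 nmole of a 16-mer random double-stranded DNA library in Tris/NaCl/DTT/glycerol buffer for 30 min at room temperature. The pools were then washed, crosslinked, proximity-ligated, amplified by PCR and sequenced on an Illumina NextSeq500.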
# [2] = molecular target: T1, ERF (Homo sapiens, UniProt P50548 1-548)
# T1 sequence: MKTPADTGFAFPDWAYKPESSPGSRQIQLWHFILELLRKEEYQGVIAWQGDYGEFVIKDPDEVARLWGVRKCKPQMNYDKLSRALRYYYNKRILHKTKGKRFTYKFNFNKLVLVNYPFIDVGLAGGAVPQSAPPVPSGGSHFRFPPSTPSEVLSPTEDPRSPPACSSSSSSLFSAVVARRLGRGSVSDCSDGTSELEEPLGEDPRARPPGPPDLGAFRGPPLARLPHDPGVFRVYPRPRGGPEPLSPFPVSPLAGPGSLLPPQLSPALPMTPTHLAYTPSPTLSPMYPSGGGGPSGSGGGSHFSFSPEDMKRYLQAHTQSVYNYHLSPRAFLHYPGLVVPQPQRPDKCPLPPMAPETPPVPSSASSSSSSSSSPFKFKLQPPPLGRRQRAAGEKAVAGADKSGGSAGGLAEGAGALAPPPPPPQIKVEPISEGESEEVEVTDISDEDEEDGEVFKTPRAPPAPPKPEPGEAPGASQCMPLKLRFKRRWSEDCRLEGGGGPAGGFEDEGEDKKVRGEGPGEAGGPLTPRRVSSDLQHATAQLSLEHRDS
# Method in brief: as §1
# [3] = molecular target: T2, ETV3L (Homo sapiens, UniProt Q6ZN32 1-361)
# T2 sequence: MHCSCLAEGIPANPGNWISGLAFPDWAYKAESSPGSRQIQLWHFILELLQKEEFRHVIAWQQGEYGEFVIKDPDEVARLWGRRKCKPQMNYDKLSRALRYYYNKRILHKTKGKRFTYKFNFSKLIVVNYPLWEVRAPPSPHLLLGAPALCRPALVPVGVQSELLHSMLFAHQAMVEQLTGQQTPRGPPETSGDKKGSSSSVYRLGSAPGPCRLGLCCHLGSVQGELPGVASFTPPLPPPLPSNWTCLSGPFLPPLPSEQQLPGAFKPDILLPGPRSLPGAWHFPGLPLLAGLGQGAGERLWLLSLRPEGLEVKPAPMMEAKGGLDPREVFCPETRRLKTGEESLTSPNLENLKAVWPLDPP
# Method in brief: as §1
# [4] = molecular target: T3, ETS2 (Homo sapiens, UniProt P15036 1-469)
# T3 sequence: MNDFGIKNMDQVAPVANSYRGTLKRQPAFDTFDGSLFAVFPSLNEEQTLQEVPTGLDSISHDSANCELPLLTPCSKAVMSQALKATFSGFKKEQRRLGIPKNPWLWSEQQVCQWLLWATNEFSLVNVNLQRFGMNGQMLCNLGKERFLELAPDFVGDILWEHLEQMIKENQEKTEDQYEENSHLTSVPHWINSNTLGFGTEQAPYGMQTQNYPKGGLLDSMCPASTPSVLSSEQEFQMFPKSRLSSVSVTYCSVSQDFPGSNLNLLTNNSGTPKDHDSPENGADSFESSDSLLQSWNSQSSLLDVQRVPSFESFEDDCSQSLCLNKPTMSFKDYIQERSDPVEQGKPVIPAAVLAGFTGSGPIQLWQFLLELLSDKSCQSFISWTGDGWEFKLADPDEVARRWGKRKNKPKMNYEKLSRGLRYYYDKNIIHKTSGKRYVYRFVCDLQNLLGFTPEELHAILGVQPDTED
# Method in brief: as §1
# [5] = molecular target: T4, SPDEF (Homo sapiens, UniProt O95238 1-335)
# T4 sequence: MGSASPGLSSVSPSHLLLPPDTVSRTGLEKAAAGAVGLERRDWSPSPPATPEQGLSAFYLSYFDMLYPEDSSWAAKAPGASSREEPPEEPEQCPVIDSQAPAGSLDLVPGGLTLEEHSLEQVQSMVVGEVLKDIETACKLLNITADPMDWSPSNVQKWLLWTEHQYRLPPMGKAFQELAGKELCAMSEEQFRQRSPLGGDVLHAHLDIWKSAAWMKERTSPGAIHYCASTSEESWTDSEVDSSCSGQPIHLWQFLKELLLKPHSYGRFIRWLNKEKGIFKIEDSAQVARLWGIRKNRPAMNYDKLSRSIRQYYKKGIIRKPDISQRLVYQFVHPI
# Method in brief: as §1
# [6] = molecular target: T5, ETV7 (Homo sapiens, UniProt Q9Y603 1-341)
# T5 sequence: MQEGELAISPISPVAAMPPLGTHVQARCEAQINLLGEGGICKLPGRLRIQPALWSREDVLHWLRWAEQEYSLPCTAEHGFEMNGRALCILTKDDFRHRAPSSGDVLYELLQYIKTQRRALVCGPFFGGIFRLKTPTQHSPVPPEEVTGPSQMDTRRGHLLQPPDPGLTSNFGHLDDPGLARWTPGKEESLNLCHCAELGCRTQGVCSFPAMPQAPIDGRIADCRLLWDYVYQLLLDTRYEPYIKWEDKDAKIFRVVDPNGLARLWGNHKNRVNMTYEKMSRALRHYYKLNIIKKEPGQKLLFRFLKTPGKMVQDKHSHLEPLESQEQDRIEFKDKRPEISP
# Method in brief: as §1
# [7] = molecular target: T6, ELF5 (Homo sapiens, UniProt Q9UKW6-2 1-255)
# T6 sequence: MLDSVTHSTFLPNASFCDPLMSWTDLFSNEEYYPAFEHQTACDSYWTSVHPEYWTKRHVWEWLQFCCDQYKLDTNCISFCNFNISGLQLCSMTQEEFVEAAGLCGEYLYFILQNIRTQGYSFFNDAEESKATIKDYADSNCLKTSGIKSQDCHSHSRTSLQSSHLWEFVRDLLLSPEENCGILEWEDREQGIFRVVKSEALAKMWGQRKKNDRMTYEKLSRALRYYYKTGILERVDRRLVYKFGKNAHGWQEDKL
# Method in brief: as §1
# [8] = molecular target: T7, ETV3 (Homo sapiens, UniProt P41162-2 1-143)
# T7 sequence: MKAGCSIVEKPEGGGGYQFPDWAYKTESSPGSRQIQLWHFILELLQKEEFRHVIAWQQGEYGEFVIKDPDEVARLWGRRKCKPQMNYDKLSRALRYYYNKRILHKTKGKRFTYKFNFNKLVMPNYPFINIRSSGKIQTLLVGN
# Method in brief: as §1
# [9] = molecular target: ETV6 (Homo sapiens, UniProt P41212 1-452)
# ETV6, sequence (P41212 whole entry): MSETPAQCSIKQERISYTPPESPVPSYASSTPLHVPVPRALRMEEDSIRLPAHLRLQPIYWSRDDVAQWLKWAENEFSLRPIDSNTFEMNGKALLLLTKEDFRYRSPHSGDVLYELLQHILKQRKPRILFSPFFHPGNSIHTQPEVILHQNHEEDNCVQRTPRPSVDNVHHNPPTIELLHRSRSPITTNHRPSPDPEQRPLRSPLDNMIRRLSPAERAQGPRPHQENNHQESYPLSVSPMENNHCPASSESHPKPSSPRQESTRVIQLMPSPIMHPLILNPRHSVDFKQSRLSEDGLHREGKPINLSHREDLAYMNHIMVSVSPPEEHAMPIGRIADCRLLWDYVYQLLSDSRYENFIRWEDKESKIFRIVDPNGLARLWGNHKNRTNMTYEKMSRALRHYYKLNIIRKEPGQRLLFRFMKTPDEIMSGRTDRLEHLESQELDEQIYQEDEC
# Method in brief: as §1
sequence,measurement,setting,value
CATTAC,binding signal,[1],"1.18 fold enrichment (6-mer frequency, TF over GST control)"
same,binding signal,[2],"1.09 fold enrichment (6-mer frequency, TF over GST control)"
same,binding signal,[3],"1.14 fold enrichment (6-mer frequency, TF over GST control)"
same,binding signal,[4],"1.23 fold enrichment (6-mer frequency, TF over GST control)"
same,binding signal,[5],"1.14 fold enrichment (6-mer frequency, TF over GST control)"
same,binding signal,[6],"1.03 fold enrichment (6-mer frequency, TF over GST control)"
same,binding signal,[7],"1.1 fold enrichment (6-mer frequency, TF over GST control)"
same,binding signal,[8],"1.13 fold enrichment (6-mer frequency, TF over GST control)"
same,binding signal,[9],"1.11 fold enrichment (6-mer frequency, TF over GST control)"
